Measurements as given in PubChem BioAssay.
Records with an inconclusive call do not appear. Active and inactive are the calls of the source. Unless noted, no stated cut-off is given here; in the data, active means percent of DMSO control GFP below about 86%; inactive means the rest, inconclusive results apart.

Key:
[1] = yeast TOR pathway RPL19A-GFP modulators, primary screen, cell-based, S. cerevisiae, multiplex flow cytometry (AID 1862);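 further: lower values mimic rapamycin by blocking the RPL19A rise seen in DMSO cells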; settings: S. cerevisiae RPL19A-GFP strain, flow cytometry fluorescence, 3 h; at 10 µM; stronger effect = lower value
[2] = modulators of MEP2-GFP levels in yeast, primary screen, S. cerevisiae, multiplex flow cytometry (AID 1867;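 active means GFP response, as percent of the DMSO control, above the screen-wide mean plus 3 SD, about 139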;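 further: median GFP channel fluorescence of barcode-gated MEP2-GFP cells measured by flow cytometry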); settings: S. cerevisiae MEP2-GFP strain, 3 h, at 10 µM, stronger effect = higher value, 100% means same as DMSO wells
[3] = modulators of CIT2-GFP expression in yeast, primary screen, S. cerevisiae, GFP fusion, multiplex flow cytometry (AID 1870;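 active means percent response above a set limit, the screen-wide mean plus 3 SD, cut at about 130% in these data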;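 further: barcoded CIT2-GFP strain pooled with four other GFP strains with rapamycin as positive control; median GFP fluorescence per well over plate mean of DMSO wells so 100% = DMSO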); settings: 3 h, at 10 µM, stronger effect = higher value
[4] = modulators of LAP4-GFP expression in yeast, primary screen, S. cerevisiae, multiplex flow cytometry (AID 1873;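 active means GFP signal, as percent of the solvent control, above the screen mean plus 3 SD, about 149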); settings: 3 h, at 10 µM, stronger effect = higher value
[5] = modulators of AGP1-GFP expression in yeast TOR pathway, primary screen, cell-based, multiplex flow cytometry, S. cerevisiae (AID 1887;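 active means GFP signal above the screen-wide mean plus 3 SD, that is over about 124.5% of the solvent control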;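 further: AGP1-GFP fusion strain of S. cerevisiae within a five-strain barcoded multiplex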); settings: 3 h, at 10 µM, stronger effect = higher value
[6] = inhibitors of CD8+ T cell-vesicle binding, pilot screen, LFA-1/ICAM-1 modulator project, MLPCN validation set, flow cytometry (AID 2523;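 active means response below a set limit, under 55% cells CD8-positive and vesicle-bound, and CD8 cells' 90th-percentile brightness under 279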;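 on vesicle binding response: mean PE anti-B7-1 fluorescence of CD8+ cells relative to row control; 100% = QL9-loaded vesicles with DMSO vehicle in the same plate row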); settings: 2C mouse CD8+ T cells, at 7 µM, stronger effect = lower value; double positive events: measured here: CD8+/vesicle+ event percentage
[7] = target: Integrin beta-1 (Homo sapiens) + Integrin alpha-4 (Homo sapiens) (UniProt P13612+P05556); assay: inhibition of HUTS-21 binding to VLA-4, pilot screen, VLA-4 allosteric modulator project, U937 cells, HUTS-21 mAb, flow cytometry, validation set (AID 2674;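 active means inhibition above 50%, about 3 SD of the validation set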;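 further: antibody binding induced by the VLA-4 ligand LDV present at three times its Kd; 0% = LDV ligand with antibody and no compound and 100% = antibody without LDV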); settings: HUTS-21 LIBS mAb binding, at 6.7 µM, stronger effect = higher value, binding induced by LDV ligand
[8] = superoxide lowering in aged yeast cells, pilot screen, validation compound set (AID 2706;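 active means superoxide response below 65% of plate, a cut near 3 SD across the whole screen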;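 further: yeast exposed to compound for one week at 30 degrees C before staining; 100% = mean of all compound wells on the same plate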); settings: S. cerevisiae aging, superoxide DHE fluorescence; at 10 µM; stronger effect = lower value
[9] = target: Beta-adrenergic receptor kinase 1 (Homo sapiens) (UniProt P25098); assay: GRK2 binders displacing RNA aptamer, biochemical, validation, human GRK2, bead flow cytometry (AID 488806;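 active means aptamer binding inhibition above 30%, about 3 SD of noise from non-fluorescent compounds; inactive means inhibition at or below 30%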); settings: bead-bound GRK2, FAM-aptamer displacement, at 10 µM, stronger effect = higher value
[10] = target: Beta-2 adrenergic receptor (Homo sapiens) (UniProt P07550); assay: beta2AR agonists driving receptor internalization, pilot screen, cell-based, FAP fluorogen, flow cytometry, validation set (AID 504459;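 active means percent response above 42, roughly 3 SD of non-fluorescent test compounds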;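 further: agonist-driven loss of surface beta2AR via internalization measured by FAP dye flow cytometry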); settings: Am2.2-beta2AR cells, FAP surface receptor flow cytometry; at 10 µM; stronger effect = higher value
[11] = target: AP-2 complex subunit beta (Homo sapiens) (UniProt P63010); assay: inhibitors of arrestin peptide binding to AP2, pilot screen, biochemical, validation set, GST-AP2 beads, flow cytometry (AID 504541;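 active means inhibition above 54%, about 3 SD of non-fluorescent compounds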;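 further: AP2 carries R879A mutation and is captured from E. coli lysate; bead-bound FITC arrestin peptide fluorescence measuring arrestin peptide binding to AP2; 0% = DMSO wells and 100% = excess unlabeled arrestin peptide control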); settings: FITC arrestin peptide, at 10 µM, stronger effect = higher value, AP2 beta2 appendage fragment, R879A mutant
[12] = yeast V-ATPase proton transport modulators, S. cerevisiae, pHLuorin, HTS validation (AID 504600; in the data active means response above about 15%;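 further: plate controls were DMSO for no effect and reference compound for full effect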); settings: S. cerevisiae pHLuorin cytosolic pH, at 10 µM, stronger effect = higher value
[13] = tested on: anti-desmoglein-3 scFv antibody binding to human DSG3; assay: inhibitors of anti-DSG3 scFv binding to DSG3, pilot screen, biochemical, validation compound set, bead-based, flow cytometry (AID 588368;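 active means binding below the plate cutoff, the plate median minus 3 SD, with a reading above zero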;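 further: signal is the median channel fluorescence of bead-bound GFP antibody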); settings: Protein G beads, DSG3-Fc, scFv-GFP binding, at 10 µM, stronger effect = lower value
[14] = inhibitors of fungal efflux pumps CDR1, CDR2, MDR1, pilot screen, validation compound set, multiplex, phenotypic (AID 588506;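 active means efflux inhibition above 0.42, the validation set average plus 4 SD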;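 further: Nile Red retained in cells so higher fluorescence means more efflux inhibition; 0 = negative control wells and 1 = enniatin B 25 µM full block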); settings: S. cerevisiae pump-expressing triplex, Nile Red efflux flow cytometry; at 10 µM; stronger effect = higher value; the pumps come from Candida albicans
[15] = target: ATP-binding cassette sub-family B member 6 (Homo sapiens) (UniProt Q9NP58); assay: ABCB6 transporter inhibitors, pilot screen, K562-ABCB6 cells, flow cytometry, validation set (AID 588550;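 active means inhibition above the screen-wide mean plus 3 SD, about 51%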;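 further: 0% = DMSO wells and 100% = benzethonium chloride 70 µM positive control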); settings: K562-ABCB6 porphyrin accumulation, 1 h, at 10 µM, stronger effect = higher value
[16] = promoters of myeloid differentiation in arrested cells, primary screen, cell-based, GFP/MAC1 double positive, flow cytometry, validation set (AID 588685;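 active means differentiation response of at least 50%, scaled between solvent and reference control, from cells with both markers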;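 further: compound exposure lasts four days before antibody staining and flow analysis; 0% = DMSO wells and 100% = 5 µM fulvestrant positive control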); settings: ER-HoxA9 marrow cells, stronger effect = higher value, normalized: vehicle 0, fulvestrant 100

Sequence of Beta-2 adrenergic receptor (Homo sapiens) (P07550 whole entry, looked up): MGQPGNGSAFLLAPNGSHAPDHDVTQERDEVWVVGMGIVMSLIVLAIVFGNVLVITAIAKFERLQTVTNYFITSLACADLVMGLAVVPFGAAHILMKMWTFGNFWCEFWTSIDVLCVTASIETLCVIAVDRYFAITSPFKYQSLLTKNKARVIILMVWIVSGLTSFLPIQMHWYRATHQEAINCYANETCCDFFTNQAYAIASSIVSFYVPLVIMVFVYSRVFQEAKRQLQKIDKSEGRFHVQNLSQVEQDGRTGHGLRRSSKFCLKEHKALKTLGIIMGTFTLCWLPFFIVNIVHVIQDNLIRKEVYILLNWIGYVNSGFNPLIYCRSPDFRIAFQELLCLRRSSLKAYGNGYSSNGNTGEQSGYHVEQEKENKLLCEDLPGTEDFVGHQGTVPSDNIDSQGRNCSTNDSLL
Sequence of AP-2 complex subunit beta (Homo sapiens) (P63010 whole entry, looked up, the tested form may be a part, one chain of several): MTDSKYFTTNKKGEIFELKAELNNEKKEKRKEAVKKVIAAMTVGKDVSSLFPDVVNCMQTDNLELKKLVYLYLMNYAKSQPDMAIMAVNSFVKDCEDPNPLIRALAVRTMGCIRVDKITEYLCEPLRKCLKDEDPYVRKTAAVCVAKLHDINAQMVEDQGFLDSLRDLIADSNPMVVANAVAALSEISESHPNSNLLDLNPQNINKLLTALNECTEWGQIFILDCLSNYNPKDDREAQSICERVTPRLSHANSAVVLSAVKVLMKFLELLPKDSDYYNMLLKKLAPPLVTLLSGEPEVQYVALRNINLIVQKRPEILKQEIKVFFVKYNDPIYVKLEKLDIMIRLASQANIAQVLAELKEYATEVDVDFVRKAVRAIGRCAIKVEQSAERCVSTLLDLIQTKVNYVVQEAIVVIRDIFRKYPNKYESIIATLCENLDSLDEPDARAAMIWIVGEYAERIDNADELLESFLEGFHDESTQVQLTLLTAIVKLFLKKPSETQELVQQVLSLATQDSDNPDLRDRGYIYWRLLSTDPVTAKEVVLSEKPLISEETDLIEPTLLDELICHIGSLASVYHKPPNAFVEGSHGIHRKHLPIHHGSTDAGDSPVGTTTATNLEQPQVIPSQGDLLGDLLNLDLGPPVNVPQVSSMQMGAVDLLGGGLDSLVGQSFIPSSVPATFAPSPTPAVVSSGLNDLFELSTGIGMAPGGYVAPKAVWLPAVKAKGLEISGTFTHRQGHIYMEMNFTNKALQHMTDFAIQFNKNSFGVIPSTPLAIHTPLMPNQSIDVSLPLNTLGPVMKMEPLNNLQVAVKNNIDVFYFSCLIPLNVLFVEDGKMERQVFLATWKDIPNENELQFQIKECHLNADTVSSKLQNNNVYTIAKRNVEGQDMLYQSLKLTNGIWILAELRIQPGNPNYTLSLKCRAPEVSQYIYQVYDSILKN
Sequence of Integrin beta-1 (Homo sapiens) + Integrin alpha-4 (Homo sapiens) (P05556 whole entry, looked up): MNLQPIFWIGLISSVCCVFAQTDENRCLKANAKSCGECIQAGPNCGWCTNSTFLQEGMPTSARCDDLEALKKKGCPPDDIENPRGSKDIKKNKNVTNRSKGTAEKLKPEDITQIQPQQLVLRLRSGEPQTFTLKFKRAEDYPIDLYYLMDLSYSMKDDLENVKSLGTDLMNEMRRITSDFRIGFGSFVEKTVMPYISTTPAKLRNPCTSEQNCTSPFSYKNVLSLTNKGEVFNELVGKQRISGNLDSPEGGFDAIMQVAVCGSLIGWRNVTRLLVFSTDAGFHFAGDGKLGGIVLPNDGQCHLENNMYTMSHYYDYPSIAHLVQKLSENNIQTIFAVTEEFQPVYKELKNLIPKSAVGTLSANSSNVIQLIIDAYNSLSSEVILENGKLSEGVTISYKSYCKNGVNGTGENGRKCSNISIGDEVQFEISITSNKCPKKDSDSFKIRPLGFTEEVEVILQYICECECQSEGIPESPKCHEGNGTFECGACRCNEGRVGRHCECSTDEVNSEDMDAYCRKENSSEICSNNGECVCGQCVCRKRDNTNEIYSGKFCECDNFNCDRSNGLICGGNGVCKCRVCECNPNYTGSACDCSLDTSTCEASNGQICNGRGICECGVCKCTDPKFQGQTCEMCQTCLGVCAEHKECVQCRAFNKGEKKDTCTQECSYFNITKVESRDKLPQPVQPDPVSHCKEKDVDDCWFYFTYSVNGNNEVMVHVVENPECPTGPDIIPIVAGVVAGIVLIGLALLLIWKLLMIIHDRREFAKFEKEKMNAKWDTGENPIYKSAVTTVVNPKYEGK
Sequence of Integrin beta-1 (Homo sapiens) + Integrin alpha-4 (Homo sapiens) (P13612 whole entry, looked up): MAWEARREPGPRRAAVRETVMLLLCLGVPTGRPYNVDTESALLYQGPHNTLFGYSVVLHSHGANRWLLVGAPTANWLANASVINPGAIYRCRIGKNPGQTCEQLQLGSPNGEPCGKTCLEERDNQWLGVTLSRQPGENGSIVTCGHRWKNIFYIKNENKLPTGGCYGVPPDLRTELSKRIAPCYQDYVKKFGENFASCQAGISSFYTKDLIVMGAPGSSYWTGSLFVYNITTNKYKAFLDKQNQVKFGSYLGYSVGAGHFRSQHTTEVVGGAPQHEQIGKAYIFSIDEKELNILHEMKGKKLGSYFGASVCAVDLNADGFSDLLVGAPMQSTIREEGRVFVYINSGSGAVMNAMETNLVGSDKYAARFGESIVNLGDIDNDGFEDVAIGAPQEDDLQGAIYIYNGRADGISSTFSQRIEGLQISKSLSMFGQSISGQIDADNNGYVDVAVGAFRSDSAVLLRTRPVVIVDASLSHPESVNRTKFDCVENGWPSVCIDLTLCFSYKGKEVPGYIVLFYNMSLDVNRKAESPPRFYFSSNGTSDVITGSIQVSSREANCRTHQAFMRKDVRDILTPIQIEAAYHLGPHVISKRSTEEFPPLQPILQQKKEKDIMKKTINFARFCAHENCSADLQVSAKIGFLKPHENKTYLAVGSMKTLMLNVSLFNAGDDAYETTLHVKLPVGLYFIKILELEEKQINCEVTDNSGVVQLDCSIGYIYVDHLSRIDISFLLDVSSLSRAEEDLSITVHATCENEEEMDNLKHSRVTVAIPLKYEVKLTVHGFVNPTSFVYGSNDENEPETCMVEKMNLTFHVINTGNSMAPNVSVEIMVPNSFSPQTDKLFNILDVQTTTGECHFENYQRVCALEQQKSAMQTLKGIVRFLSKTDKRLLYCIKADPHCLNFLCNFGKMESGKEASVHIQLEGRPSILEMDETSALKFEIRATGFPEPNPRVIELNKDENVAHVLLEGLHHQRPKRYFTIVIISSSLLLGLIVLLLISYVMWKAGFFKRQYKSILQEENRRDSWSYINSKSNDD
Sequence of Beta-adrenergic receptor kinase 1 (Homo sapiens) (P25098 whole entry, looked up): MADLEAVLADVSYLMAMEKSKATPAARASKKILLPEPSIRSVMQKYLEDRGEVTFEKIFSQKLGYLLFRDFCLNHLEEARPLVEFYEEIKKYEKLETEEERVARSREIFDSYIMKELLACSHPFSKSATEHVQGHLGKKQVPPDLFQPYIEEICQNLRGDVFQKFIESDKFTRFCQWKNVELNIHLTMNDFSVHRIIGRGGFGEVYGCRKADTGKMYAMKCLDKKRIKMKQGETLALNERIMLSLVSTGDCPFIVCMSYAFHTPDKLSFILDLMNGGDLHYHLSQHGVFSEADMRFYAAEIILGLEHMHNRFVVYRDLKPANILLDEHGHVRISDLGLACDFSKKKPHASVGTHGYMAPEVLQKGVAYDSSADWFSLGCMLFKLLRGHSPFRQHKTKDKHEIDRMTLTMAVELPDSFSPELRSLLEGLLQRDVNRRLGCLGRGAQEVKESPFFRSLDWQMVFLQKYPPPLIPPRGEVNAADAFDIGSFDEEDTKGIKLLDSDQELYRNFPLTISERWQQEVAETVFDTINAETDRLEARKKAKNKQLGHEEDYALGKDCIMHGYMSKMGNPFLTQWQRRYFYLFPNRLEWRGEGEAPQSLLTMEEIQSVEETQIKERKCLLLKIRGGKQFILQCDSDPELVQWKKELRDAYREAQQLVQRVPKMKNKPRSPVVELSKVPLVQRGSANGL
Sequence of ATP-binding cassette sub-family B member 6 (Homo sapiens) (Q9NP58 whole entry, looked up): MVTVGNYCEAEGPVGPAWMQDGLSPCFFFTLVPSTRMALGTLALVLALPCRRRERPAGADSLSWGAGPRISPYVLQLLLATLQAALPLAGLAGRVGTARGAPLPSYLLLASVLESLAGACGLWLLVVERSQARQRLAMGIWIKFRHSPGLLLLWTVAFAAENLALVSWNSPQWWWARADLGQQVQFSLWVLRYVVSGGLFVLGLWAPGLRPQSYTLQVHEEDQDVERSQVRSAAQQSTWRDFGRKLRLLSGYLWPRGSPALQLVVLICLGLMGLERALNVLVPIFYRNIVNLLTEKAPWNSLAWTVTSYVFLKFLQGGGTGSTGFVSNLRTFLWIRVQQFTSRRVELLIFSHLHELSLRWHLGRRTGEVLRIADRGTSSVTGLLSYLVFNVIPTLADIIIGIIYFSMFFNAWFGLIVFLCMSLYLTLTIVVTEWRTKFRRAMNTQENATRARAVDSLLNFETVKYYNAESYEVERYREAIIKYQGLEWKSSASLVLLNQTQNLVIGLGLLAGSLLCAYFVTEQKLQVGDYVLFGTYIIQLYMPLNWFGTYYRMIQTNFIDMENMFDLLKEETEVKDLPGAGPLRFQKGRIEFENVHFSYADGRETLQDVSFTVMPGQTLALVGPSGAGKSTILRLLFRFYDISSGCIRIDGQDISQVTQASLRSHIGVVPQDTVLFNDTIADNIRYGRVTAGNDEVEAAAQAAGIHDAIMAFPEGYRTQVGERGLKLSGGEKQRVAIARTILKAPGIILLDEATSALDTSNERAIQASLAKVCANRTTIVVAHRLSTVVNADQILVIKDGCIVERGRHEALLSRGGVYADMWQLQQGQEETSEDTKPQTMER

Row | SMILES | percent of DMSO control GFP [1] | GFP response vs DMSO [2] | percent response of DMSO control [3] | GFP response vs DMSO [4] | GFP response, % of DMSO [5] | double positive events [6] [%] | vesicle binding response [6] | inhibition [7] | superoxide response (% of plate) [8] | aptamer binding inhibition [9] | response [10] | inhibition [11] | response [12] | binding (% of control) [13] | efflux inhibition (fraction of control) [14] | inhibition [15] | differentiation response [16]
1 | Clc1ccc2c(c1)CCc1cccnc1C2=C1CCNCC1 | 101% (inactive) | 109% (inactive) | 104% (inactive) | 93.3% (inactive) | 97% (inactive) | 63.9 | 1240% (inactive) | 3.7% (inactive) | 98.7% (inactive) | 3% (inactive) | 16.1% (inactive) | 13.9% (inactive) | 1.57% (inactive) | 103% (inactive) | -0.17 (inactive) | -15% (inactive) | -4.64% (inactive)
2 | COc1cc2c(cc1OC)C(=S)NC(C)(C)C2 | 102% (inactive) | 106% (inactive) | 100% (inactive) | 95.3% (inactive) | 102% (inactive) | 60.1 | 1280% (inactive) | -11.9% (inactive) | 110% (inactive) | 0% (inactive) | 0.62% (inactive) | 22% (inactive) | -4.8% (inactive) | 101% (inactive) | 0.08 (inactive) | -13% (inactive) | 6.11% (inactive)
3 | O=C1c2cccc3cccc(c23)C(=O)N1c1ccccn1 | 107% (inactive) | 101% (inactive) | 109% (inactive) | 97.3% (inactive) | 107% (inactive) | 58.2 | 79.7% (inactive) | 9.92% (inactive) | 107% (inactive) | 4% (inactive) | -9.79% (inactive) | 1.31% (inactive) | 3% (inactive) | 95.3% (inactive) | -0.07 (inactive) | -11% (inactive) | -1.71% (inactive)
4 | O=c1c(C(c2ccccc2)c2c(O)sc3ccccc3c2=O)c(O)sc2ccccc12 | 93.8% (inactive) | 97.6% (inactive) | 91.8% (inactive) | 112% (inactive) | 113% (inactive) | 71.3 | 187% (inactive) | 15.9% (inactive) | 90.1% (inactive) | 1% (inactive) | -1.18% (inactive) | -1.26% (inactive) | 0.43% (inactive) | 107% (inactive) | -0.13 (inactive) | -30% (inactive) | 37.4% (inactive)
5 | COC(=O)[C@H]1[C@H]2C[C@@H]3c4[nH]c5cc(OC)ccc5c4CCN3C[C@H]2C[C@@H](OC(=O)c2ccc(N)cc2)[C@@H]1OC | 105% (inactive) | 98.3% (inactive) | 111% (inactive) | 94% (inactive) | 102% (inactive) | 64.5 | 828% (inactive) | -393% (inactive) | 97% (inactive) | 3% (inactive) | -18.1% (inactive) | -1.6% (inactive) | -2.37% (inactive) | 104% (inactive) | -0.17 (inactive) | -53% (inactive) | 0.24% (inactive)
6 | COc1cc(CNc2nnnn2C)ccc1OCc1ccc(F)cc1Cl | 102% (inactive) | 101% (inactive) | 98.2% (inactive) | 92.3% (inactive) | 97.2% (inactive) | 66.7 | 150% (inactive) | 3.98% (inactive) | 51.5% (active) | -1% (inactive) | 15.7% (inactive) | 16.9% (inactive) | 0.17% (inactive) | 104% (inactive) | 0.68 (active) | 7% (inactive) | -5.68% (inactive)
7 | CC1(C)Cc2ccccc2-c2n[nH]c(=S)n21 | 99.1% (inactive) | 102% (inactive) | 101% (inactive) | 102% (inactive) | 104% (inactive) | 61.1 | 203% (inactive) | 9.63% (inactive) | 92.5% (inactive) | 2% (inactive) | -1.77% (inactive) | 56.7% (active) | -1.77% (inactive) | 97.2% (inactive) | 0.19 (inactive) | 11% (inactive) | -14.8% (inactive)
8 | NC(=O)c1cnccn1 | 101% (inactive) | 110% (inactive) | 92.5% (inactive) | 110% (inactive) | 111% (inactive) | 60.5 | 240% (inactive) | 10.8% (inactive) | 102% (inactive) | 9% (inactive) | -6.65% (inactive) | -9.13% (inactive) | 11.1% (inactive) | 102% (inactive) | -0.09 (inactive) | 2% (inactive) | 25.6% (inactive)
9 | Cc1ccc(-c2nnc(-c3ccc4c(c3)OCO4)o2)cc1 | 103% (inactive) | 106% (inactive) | 109% (inactive) | 121% (inactive) | 115% (inactive) | 57.9 | 165% (inactive) | -2.82% (inactive) | 98.9% (inactive) | -7% (inactive) | -16.4% (inactive) | 6.09% (inactive) | 2.28% (inactive) | 99.9% (inactive) | 0.04 (inactive) | 2% (inactive) | -0.06% (inactive)
